Source: PubChem BioAssay (NCI)
The panel holds about 83,000 compounds, 20% with a hit somewhere; the sample as a whole holds those more often.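 The test compound was applied at a single concentration to cells in 96-well plates for 48 hours, and percent growth was recorded.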 Activity calls are given as the source filed them. How the source made its calls: active means growth percent below 10; inactive means the rest.

Key:
Assay in all cases: NCI-60 one-dose screen, 48 h (100 = growth as untreated, 0 = no growth, -100 = all killed)
Details in all cases: 10 µM
HCT-15 colon = test system: HCT-15 colon
HT29 colon = test system: HT29 colon
SNB-75 CNS = test system: SNB-75 CNS
SNB-19 CNS = test system: SNB-19 CNS
PC-3 prostate = test system: PC-3 prostate
SK-MEL-5 melanoma = test system: SK-MEL-5 melanoma
UACC-62 melanoma = test system: UACC-62 melanoma
LOX IMVI melanoma = test system: LOX IMVI melanoma
SK-MEL-28 melanoma = test system: SK-MEL-28 melanoma
SK-MEL-2 melanoma = test system: SK-MEL-2 melanoma
EKVX NSCLC = test system: EKVX NSCLC
SN12C renal = test system: SN12C renal
TK-10 renal = test system: TK-10 renal
ACHN renal = test system: ACHN renal
CAKI-1 renal = test system: CAKI-1 renal
CCRF-CEM leukemia = test system: CCRF-CEM leukemia
MOLT-4 leukemia = test system: MOLT-4 leukemia
UO-31 renal = test system: UO-31 renal
A498 renal = test system: A498 renal
U251 CNS = test system: U251 CNS

Measured: growth

O=C(CSc1ccc(-c2ccc(Cl)cc2)nn1)Nc1ccc(Cl)c(C(F)(F)F)c1
inactive: HCT-15 colon 25.9% | HT29 colon 40.6% | SNB-75 CNS 58.6% | SNB-19 CNS 71.9% | PC-3 prostate 71.9% | SK-MEL-5 melanoma 55.9% | UACC-62 melanoma 32.7% | LOX IMVI melanoma 47.3% | SK-MEL-28 melanoma 66.9% | SK-MEL-2 melanoma 59.7% | EKVX NSCLC 44.3% | SN12C renal 79.3% | TK-10 renal 66% | ACHN renal 79.3% | CAKI-1 renal 61.3% | CCRF-CEM leukemia 44.9% | MOLT-4 leukemia 11%

CN1CCN(c2ccc(Nc3nc(N4CCN(S(=O)(=O)c5ccc(Cl)cc5)CC4)c4sccc4n3)cc2)CC1
inactive: SNB-75 CNS 67.1% | SNB-19 CNS 28.4% | PC-3 prostate 28.5% | SK-MEL-2 melanoma 79.4% | EKVX NSCLC 62.1% | SN12C renal 91.9% | UO-31 renal 64.2% | TK-10 renal 85.9% | A498 renal 125%
active: HCT-15 colon -78.6% | HT29 colon -51.3% | SK-MEL-5 melanoma -100% | UACC-62 melanoma -90.3% | SK-MEL-28 melanoma -98.6% | ACHN renal -64.4% | CAKI-1 renal 7.7% | CCRF-CEM leukemia 1.87%

CC1(c2ccccc2)NC(=O)N(CC(=O)Nc2ccc(C(=O)/C=C/C=C/c3ccccc3)cc2)C1=O (configuration not stated)
inactive: HCT-15 colon 12.8% | HT29 colon 25.4% | SNB-75 CNS 54.9% | SNB-19 CNS 61.6% | PC-3 prostate 36.4% | SK-MEL-5 melanoma 51.6% | UACC-62 melanoma 43.1% | LOX IMVI melanoma 26% | SK-MEL-28 melanoma 70.9% | SK-MEL-2 melanoma 90% | EKVX NSCLC 71.6% | SN12C renal 66.9% | UO-31 renal 54.9% | TK-10 renal 84.6% | ACHN renal 48.4% | CAKI-1 renal 63.2% | A498 renal 70.6% | CCRF-CEM leukemia 32.4% | MOLT-4 leukemia 18.6%

N#Cc1c(NC(=O)c2ccc(C(F)(F)F)cc2C(F)(F)F)sc2c1CCC(=O)C2
inactive: SNB-75 CNS 26.4% | A498 renal 28.6%
active: HCT-15 colon -66% | HT29 colon -57% | SNB-19 CNS 6.86% | PC-3 prostate 2.66% | SK-MEL-5 melanoma -97.6% | UACC-62 melanoma -89.5% | LOX IMVI melanoma -15.1% | SK-MEL-28 melanoma -86.2% | SK-MEL-2 melanoma -38.2% | EKVX NSCLC -57.5% | UO-31 renal -99.7% | TK-10 renal -27.8% | ACHN renal -99.4% | CAKI-1 renal -67.6% | CCRF-CEM leukemia -30% | MOLT-4 leukemia -16%

CNC(=O)c1cccc(N2CCc3c2ccc(NC(=O)Nc2ccc(N4CCN(C)CC4)c(C(F)(F)F)c2)c3F)c1
active: HCT-15 colon -89.8% | HT29 colon -88.3% | SNB-75 CNS 7.71% | SNB-19 CNS -84.7% | PC-3 prostate -51.8% | SK-MEL-5 melanoma -100% | LOX IMVI melanoma -100% | SK-MEL-28 melanoma -93.5% | SK-MEL-2 melanoma -53.2% | SN12C renal -91.5% | UO-31 renal -100% | TK-10 renal -94.7% | ACHN renal -100% | CAKI-1 renal -81.5% | CCRF-CEM leukemia -42.1%
inactive: UACC-62 melanoma 88.9% | A498 renal 39.3%

Nc1nc2c(F)c(F)c(F)c(F)c2s1
inactive: HCT-15 colon 102% | HT29 colon 104% | SNB-75 CNS 83.1% | SNB-19 CNS 99.8% | PC-3 prostate 104% | SK-MEL-5 melanoma 95.7% | UACC-62 melanoma 96.6% | SK-MEL-28 melanoma 109% | EKVX NSCLC 46.1% | SN12C renal 113% | UO-31 renal 91% | TK-10 renal 101% | ACHN renal 114% | CAKI-1 renal 85.7% | A498 renal 114% | CCRF-CEM leukemia 106% | MOLT-4 leukemia 105%

CC(C)(C)Nc1nc2cc(Cl)c(Cl)cc2nc1S(C)(=O)=O
inactive: HT29 colon 47.4% | SNB-75 CNS 45.1% | SNB-19 CNS 102% | PC-3 prostate 54% | UACC-62 melanoma 52.9% | SK-MEL-28 melanoma 62.3% | SK-MEL-2 melanoma 37.2% | EKVX NSCLC 58.1% | SN12C renal 20.1% | UO-31 renal 90% | TK-10 renal 99.8% | ACHN renal 56.3% | CAKI-1 renal 53.2%
active: HCT-15 colon -35.8% | SK-MEL-5 melanoma -17.4% | LOX IMVI melanoma -98% | CCRF-CEM leukemia -17.9% | MOLT-4 leukemia -3.12%

CC(C)CCSc1nc(NC2CC2)c(C#N)c(-c2ccc(C(C)C)cc2)n1
inactive: HCT-15 colon 106% | HT29 colon 108% | SNB-75 CNS 111% | SNB-19 CNS 98.6% | PC-3 prostate 106% | SK-MEL-5 melanoma 102% | UACC-62 melanoma 98.3% | SK-MEL-28 melanoma 110% | EKVX NSCLC 96.5% | UO-31 renal 103% | ACHN renal 108% | CAKI-1 renal 99.3% | A498 renal 109% | CCRF-CEM leukemia 95.4% | MOLT-4 leukemia 98.9%

CC(=O)Nc1ccc(-n2cnc3cc(-c4ccc(NS(C)(=O)=O)cc4)ccc32)cc1
inactive: HCT-15 colon 32.4% | HT29 colon 34.2% | SNB-75 CNS 35.6% | SNB-19 CNS 61.1% | PC-3 prostate 62.8% | SK-MEL-5 melanoma 69.5% | UACC-62 melanoma 54.7% | SK-MEL-28 melanoma 85.3% | SK-MEL-2 melanoma 73.2% | EKVX NSCLC 61% | SN12C renal 46.3% | UO-31 renal 32.1% | TK-10 renal 83.7% | ACHN renal 52.3% | CAKI-1 renal 17.5% | A498 renal 86.5% | CCRF-CEM leukemia 36.1% | MOLT-4 leukemia 24.5%

CN1CCN(c2ccc(Nc3nc(NCCCNC(=O)C4CCCCC4)c4sccc4n3)cc2)CC1
active: HCT-15 colon 2.76% | HT29 colon -1.75% | SK-MEL-28 melanoma -81.3%
inactive: SNB-75 CNS 62.9% | U251 CNS 17.1% | PC-3 prostate 50.6% | SK-MEL-5 melanoma 22.3% | UACC-62 melanoma 48.5% | LOX IMVI melanoma 10.2% | SK-MEL-2 melanoma 102% | EKVX NSCLC 67.3% | SN12C renal 70.6% | UO-31 renal 62.4% | TK-10 renal 99.4% | ACHN renal 36.2% | CAKI-1 renal 57.2% | A498 renal 144% | CCRF-CEM leukemia 18%

COc1cc2c3c(n(CCCNC(C)C)c(=O)c2cc1OC)-c1nc2c(cc1C3=O)OCO2
inactive: SNB-75 CNS 78.6% | SNB-19 CNS 33.2% | SK-MEL-5 melanoma 54.4% | UACC-62 melanoma 22% | SK-MEL-28 melanoma 49.2% | SK-MEL-2 melanoma 128% | EKVX NSCLC 87.6% | TK-10 renal 97.2% | CAKI-1 renal 13.7% | A498 renal 81.9%
active: HCT-15 colon -87.9% | HT29 colon -65.4% | PC-3 prostate -66.1% | LOX IMVI melanoma -97.3% | UO-31 renal -97% | ACHN renal 4.04% | CCRF-CEM leukemia 5.05% | MOLT-4 leukemia -1.94%

C=CC(=O)Nc1nc(-c2cccc(NS(=O)(=O)c3cccc4c(N(C)C)cccc34)c2)cs1
active: HCT-15 colon -76.8% | HT29 colon -56.3% | SNB-75 CNS 5.83% | U251 CNS -59% | PC-3 prostate -26% | SK-MEL-5 melanoma -87.7% | UACC-62 melanoma -86.8% | LOX IMVI melanoma -95.2% | SK-MEL-28 melanoma -93.6% | SK-MEL-2 melanoma -62.7% | SN12C renal -56.6% | UO-31 renal -100% | TK-10 renal -76.9% | ACHN renal -79.8% | CAKI-1 renal -87.5% | CCRF-CEM leukemia -32%
inactive: EKVX NSCLC 29% | A498 renal 25.7%

O=C1NC(=NC23CC4CC(CC(C4)C2)C3)N/C1=C\c1ccc2ncoc2c1
active: HCT-15 colon 0.0072% | HT29 colon 4.66% | SNB-75 CNS -8.6% | SNB-19 CNS 6.88% | PC-3 prostate 5.37% | SK-MEL-5 melanoma 1.95% | UACC-62 melanoma -71.4% | LOX IMVI melanoma 0.372% | SK-MEL-28 melanoma -18.6% | SK-MEL-2 melanoma -92.4% | EKVX NSCLC -14% | SN12C renal 2.78% | UO-31 renal 1.68% | ACHN renal -10.4% | CAKI-1 renal 7.48% | A498 renal -5.36% | CCRF-CEM leukemia -6.48%
inactive: TK-10 renal 24.2% | MOLT-4 leukemia 10.6%

O=C1CCC(N2Cc3c(C#CCCCNC(=O)c4ccc(NC(=O)[C@@H]5NC6(CCCCC6)[C@@]6(C(=O)Nc7cc(Cl)ccc76)[C@H]5c5cccc(Cl)c5F)cc4)cccc3C2=O)C(=O)N1 (some centres not stated)
inactive: HCT-15 colon 41.8% | HT29 colon 51.5% | SNB-75 CNS 56.1% | SNB-19 CNS 58.8% | PC-3 prostate 51.8% | UACC-62 melanoma 17.3% | LOX IMVI melanoma 27.5% | SK-MEL-28 melanoma 62.2% | SK-MEL-2 melanoma 76.4% | SN12C renal 74.3% | UO-31 renal 30.3% | TK-10 renal 79.8% | ACHN renal 26.2% | CAKI-1 renal 36.1% | A498 renal 94.9% | CCRF-CEM leukemia 47.9%
active: SK-MEL-5 melanoma 5.4%

COc1ccccc1C(=O)NNC(=O)CSc1nc2c(c(=O)[nH]1)CCCC2
inactive: HCT-15 colon 110% | HT29 colon 113% | SNB-75 CNS 99.3% | SNB-19 CNS 101% | PC-3 prostate 83.4% | SK-MEL-5 melanoma 99.3% | UACC-62 melanoma 95.2% | LOX IMVI melanoma 96.9% | SK-MEL-28 melanoma 110% | SK-MEL-2 melanoma 112% | EKVX NSCLC 91.5% | UO-31 renal 61.9% | TK-10 renal 132% | ACHN renal 98.8% | CAKI-1 renal 84.5% | A498 renal 153% | CCRF-CEM leukemia 96.8% | MOLT-4 leukemia 105%

CN1C(=O)N(C)C2SC(N/N=C/C=C/c3ccccc3)=NC21 (configuration not stated)
inactive: HCT-15 colon 37.2% | HT29 colon 73.2% | SNB-75 CNS 89.7% | SNB-19 CNS 72.5% | PC-3 prostate 75.5% | SK-MEL-5 melanoma 57.9% | UACC-62 melanoma 41.7% | LOX IMVI melanoma 68.1% | SK-MEL-28 melanoma 69.5% | SK-MEL-2 melanoma 81.9% | EKVX NSCLC 86.6% | SN12C renal 85.6% | UO-31 renal 58.4% | TK-10 renal 99.6% | ACHN renal 92.7% | CAKI-1 renal 83.6% | A498 renal 81.5% | CCRF-CEM leukemia 47.5% | MOLT-4 leukemia 46.7%

CCCn1c(=O)c2[nH]c(-c3ccc(OCc4nc5ccc(C)cc5[nH]4)cc3)nc2n(CCC)c1=O
inactive: HCT-15 colon 23.5% | HT29 colon 38.7% | SNB-19 CNS 34% | PC-3 prostate 39.2% | SK-MEL-5 melanoma 12.8% | SK-MEL-28 melanoma 39.9% | SK-MEL-2 melanoma 52.1% | CCRF-CEM leukemia 46.8% | MOLT-4 leukemia 15.2%
active: SNB-75 CNS -38.1% | UACC-62 melanoma 2.25% | LOX IMVI melanoma -20.3% | EKVX NSCLC 9.33% | SN12C renal -5.67% | UO-31 renal -91% | TK-10 renal -51.8% | ACHN renal -88.2% | CAKI-1 renal 6.1% | A498 renal -79.8%
